These results are taken from the supplement of paper PMC9446081.

SMILES strings stand for the structures. The whole screen tested about 39,000 compounds, of which about 220 (0.56%) showed activity. This excerpt belongs to a sample that is enriched for actives. Values without a mark were called inactive.
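Further: Wild-type cells incubated without shaking, value is the mean of two biological replicates.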

This assay deals with Escherichia coli K-12 BW25113. Description: relative growth (OD600 normalised to plate interquartile mean) (fraction); higher = less growth inhibition, active = 0.2 or less. The settings on record: 50 µM; LB; incubation time: overnight (16-24 h).
`CCN1CCN(c2cc3c(cc2F)c(=O)c(C(=O)O)cn3C2CC2)CC1`: the relative growth was 0.0449 (active).
For the molecule `C[C@@H]1CCCCO[C@@H](CN(C)S(=O)(=O)c2ccccc2)[C@@H](C)CN([C@H](C)CO)C(=O)c2cc(NC(=O)C3CCCCC3)ccc2O1`, the relative growth is 1.01.
For `CC(C)CC#Cc1ccc2c(c1)O[C@H](CN(C)C(=O)NC1CCCC1)[C@H](C)CN([C@@H](C)CO)S2(=O)=O`, the relative growth was 0.997.
For the molecule `C[C@H](CO)N1C[C@H](C)[C@H](CN(C)C(=O)c2ccncc2)OCCCC[C@H](C)Oc2ccc(NS(C)(=O)=O)cc2C1=O`, the relative growth was 1.02.
Regarding `C[C@H]1CN([C@@H](C)CO)C(=O)c2cc(C#CC3(O)CCCC3)cnc2O[C@H]1CN(C)C(=O)CN(C)C`, the relative growth is 0.988.
The result for `CN1CCN(c2c(F)cc3c(=O)c(C(=O)O)cn4c3c2OCN4C)CC1` reads 0.0475 (active); that for `CCn1cc(C(=O)O)c(=O)c2cc(F)c(N3CCNCC3)cc21`, 0.0456 (active); that for `C[C@H]1CN([C@@H](C)CO)C(=O)Cc2cc(NC(=O)C3CCCCC3)ccc2O[C@@H]1CN(C)S(C)(=O)=O`, 0.992.
The result for `Cn1sccc1=O` reads 0.0369 (active); that for `CO/N=C(\C(=O)N[C@@H]1C(=O)N2C(C(=O)O[C@@H](C)OC(C)=O)=C(COC(N)=O)CS[C@H]12)c1ccco1`, 1.01.
The result for `Cc1nnc(NCc2ccccc2)n(N)c1=O` reads 0.975; that for `C[C@H]1CN([C@@H](C)CO)C(=O)CCCn2cc(nn2)CO[C@@H]1CN(C)S(=O)(=O)c1cccc(C#N)c1`, 0.987.
As to `CCCN(C)C[C@@H]1OCCCC[C@@H](C)Oc2ccc(NC(=O)Nc3ccccc3)cc2C(=O)N([C@H](C)CO)C[C@@H]1C`, the relative growth is 1.01.
As to `NCCCC[C@H](NC(=O)[C@@H](NC(=O)[C@H](Cc1c[nH]c2ccccc12)NC(=O)[C@H](CCCCN)NC(=O)[C@H](CCCCN)NC(=O)[C@H](Cc1c[nH]c2ccccc12)NC(=O)[C@H](Cc1c[nH]c2ccccc12)NC(=O)[C@H](CCCCN)NC(=O)[C@@H](N)CCCCN)C(c1ccccc1)c1ccccc1)C(N)=O`, the relative growth was 0.149 (active).
As for `C[C@@H]1CN([C@H](C)CO)C(=O)CCCn2cc(nn2)CO[C@H]1CN(C)C(=O)C1CC1`, the relative growth is 1.02.
The result for `Cc1cn([C@@H]2C[C@H](O)[C@@H](CO)O2)c(=O)[nH]c1=O` reads 0.988.
Consider `C[C@H](CO)N1C[C@H](C)[C@@H](CN(C)Cc2ccc3c(c2)OCO3)Oc2c(NC(=O)Nc3cccc4ccccc34)cccc2C1=O`, for which the relative growth is 1.01.
In the case of `COc1ccc(S(=O)(=O)N(C)C[C@@H]2OCCCC[C@H](C)Oc3ccc(NC(=O)Nc4cccc5ccccc45)cc3C(=O)N([C@H](C)CO)C[C@H]2C)cc1`, the relative growth was 0.966.
For `c1n[nH]nc1SSc1cn[nH]n1`, the relative growth is 0.536.
Consider `O=c1[nH]c(=O)n([C@H]2C[C@H](O)[C@@H](CO)O2)cc1Br`, for which the relative growth is 0.944.
`CCOC(=O)/C(=N/O)c1csc(N)n1`: the relative growth was 0.997.
The result for `C[C@@H]1CN([C@@H](C)CO)C(=O)Cc2cc(NS(=O)(=O)c3ccc(F)cc3)ccc2O[C@@H]1CN(C)S(C)(=O)=O` reads 1.
On to `CC1(C)SC2C(NC(=O)C(NC(=O)N3CCNC3=O)c3ccccc3)C(=O)N2C1C(=O)[O-].[Na+]` (centres undefined), for which the relative growth is 0.263.
The result for `C[C@@H]1CCCCO[C@H](CN(C)Cc2ccc3c(c2)OCO3)[C@H](C)CN([C@@H](C)CO)C(=O)c2cc(NC(=O)NC3CCCCC3)ccc2O1` reads 1.01; that for `NC(=O)[C@@H]1C(=O)C[C@@H]2C[C@@H]3Cc4cccc(O)c4C(=O)[C@@H]3C(=O)[C@]2(O)C1=O`, 0.164 (active).
Take `C[C@@H]1CN([C@H](C)CO)S(=O)(=O)c2ccc(-c3cncnc3)cc2O[C@H]1CN(C)C(=O)Cc1cccnc1`: the relative growth was 0.98.
`CCCCCCCCCCCCCCCC[N+](C)(C)CCN(Cc1ccc(OC)cc1)c1ncccn1`: the relative growth is 0.555.
`O=c1nc[nH]c2n[nH]cc12`: the relative growth was 1.03.
With `CN(C)[C@@H]1C(=O)[C@@H](C(N)=O)C(=O)[C@@]2(O)C(=O)[C@H]3C(=O)c4c(O)ccc(Cl)c4[C@@H](O)[C@H]3C[C@@H]12`, the relative growth is 0.0324 (active).
Regarding `C[C@H](CO)N1C[C@H](C)[C@@H](CN(C)C(=O)NC2CCCCC2)Oc2ccc(NC(=O)Nc3cccc4ccccc34)cc2C1=O`, the relative growth is 1.04.
For `CO[C@@]1(NC(=O)[C@@H](C(=O)O)c2ccc(O)cc2)C(=O)N2C(C(=O)O)=C(CSc3nnnn3C)CO[C@@H]21`, the relative growth is 0.983.
On to `Cc1noc(C)c1NC(=O)N(C)C[C@@H]1Oc2c(NC(=O)Nc3ccc(C(F)(F)F)cc3)cccc2C(=O)N([C@@H](C)CO)C[C@@H]1C`, for which the relative growth is 0.943.
As to `CC1=C(C(=O)O)N2C(=O)[C@@H](NC(=O)[C@@H](N)c3ccc(O)cc3)[C@H]2SC1`, the relative growth was 0.999.
Turning to `O=C(CN1CCOCC1)N/N=C/c1ccc([N+](=O)[O-])o1`, the relative growth was 0.801.
As for `CC(C)(C)c1cc2[nH]c(N)nc(=N)n2n1`, the relative growth was 1.01.
On to `O=C1CN(N=Cc2ccc(-c3ccc([N+](=O)[O-])cc3)o2)C(=O)[N-]1.[Na+]`, for which the relative growth was 1.06.
Turning to `C[C@H](O)CC1=C[C@H](O)[C@@H](C)OC1=O`, the relative growth was 1.01.
As for `CC(=O)O.N=C(N)NN=Cc1c(Cl)cccc1Cl`, the relative growth was 0.885.
As for `CC1(C)SC2C(NC(=O)C(N)c3ccc(O)cc3)C(=O)N2C1C(=O)O` (centres undefined), the relative growth was 1.1.
For `C[C@H](CO)N1C[C@H](C)[C@@H](CN(C)C(=O)NC2CCCCC2)Oc2c(NC(=O)Nc3cccc4ccccc34)cccc2C1=O`, the relative growth was 0.995.
For `C[C@@H]1CN([C@H](C)CO)S(=O)(=O)c2ccc(Br)cc2O[C@@H]1CN(C)C(=O)NC1CCCC1`, the relative growth was 0.989.
In the case of `COC1(NC(=O)Cc2cccs2)C(=O)N2C(C(=O)[O-])=C(COC(N)=O)CSC21.[Na+]` (centres undefined), the relative growth is 0.0688 (active).
As for `Nc1c2c(=O)[nH]c(=O)cc-2[nH]n1-c1ccccc1`, the figure is 0.972; as for `C/C=C/c1ccc2c(c1)O[C@@H](CN(C)Cc1ccc(C(=O)O)cc1)[C@@H](C)CN([C@@H](C)CO)S2(=O)=O`, 1.02.
As for `C[C@@H]1CCCCO[C@@H](CN(C)C(=O)Nc2ccc(C(F)(F)F)cc2)[C@H](C)CN([C@H](C)CO)C(=O)c2cc(NS(=O)(=O)c3cccs3)ccc2O1`, the relative growth was 1.03.
Regarding `CCn1cc(C(=O)O)c(=O)c2cc(F)c(N3CCN(C)CC3)cc21.CS(=O)(=O)O`, the relative growth was 0.0455 (active).
Regarding `Cc1noc(C)c1NC(=O)Nc1ccc2c(c1)C(=O)N([C@H](C)CO)C[C@H](C)[C@@H](CN(C)C(=O)Nc1ccc(F)cc1)OCCCC[C@@H](C)O2`, the relative growth is 0.985.
As for `C[N+](C)(CCOc1ccccc1)Cc1ccccc1.O=C([O-])c1cc2ccccc2cc1O`, the relative growth is 0.93.
As to `NC1(CC(=O)O)CCN(Cc2ccccc2)CC1`, the relative growth was 0.999.
`O=C1OC(=O)[C@H]2[C@@H]1[C@H]1CC[C@H]2O1`: the relative growth was 0.16 (active).
The result for `NC[C@H]1OB(O)c2c(OCCO)ccc(Cl)c21` reads 0.982; that for `COc1ccc(-c2cn(CCCNC(=O)[C@H](Cc3ccccc3)NS(=O)(=O)c3ccc(C)cc3)nn2)cc1OC`, 1.02.
Turning to `C[C@H]1COc2c(C3(N)CC3)c(F)cc3c(=O)c(C(=O)O)cn1c23`, the relative growth was 0.0591 (active).
As for `C[C@@H]1CN([C@H](C)CO)C(=O)c2cc(NS(=O)(=O)c3cccs3)ccc2O[C@H]1CN(C)Cc1ccc(Cl)c(Cl)c1`, the figure is 0.994; as for `Cc1nnc(SCC2=C(C(=O)O)N3C(=O)[C@@H](NC(=O)Cn4cnnn4)[C@H]3SC2)s1`, 0.0386 (active).
Consider `C[C@@H]1CCCCO[C@@H](CN(C)C(=O)Nc2ccc3c(c2)OCO3)[C@@H](C)CN([C@H](C)CO)C(=O)c2cc(NC(=O)c3ccccc3)ccc2O1`, for which the relative growth was 1.01.
`C[C@H]1CN([C@@H](C)CO)C(=O)c2cccc(NS(C)(=O)=O)c2O[C@@H]1CN(C)Cc1ccc(C(F)(F)F)cc1`: the relative growth is 1.01.
The result for `C[C@H]1CCCCO[C@H](CN(C)Cc2ccccc2)[C@@H](C)CN([C@@H](C)CO)C(=O)c2cc(NC(=O)Nc3cccc4ccccc34)ccc2O1` reads 0.996; that for `CCOC(=O)c1c[nH]c(CC(C)=O)nc1=O`, 0.999.
